Bioassay records: PubChem, National Center for Advancing Translational Sciences (NCATS)
HCV inh: HCV inhibition. Huh7.5.1 HCVcc-Cre infection, luciferase reporter, 44 h. Potency, µM (doses to about 41.8 µM), for the others: top-dose activity change, negative = inhibition, most hits filed as inhibitors. actives 3.4% (n = 340,000). AID 651820
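Infectious HCVcc-Cre (~0.5 moi) was added to cells just after compound, with cells seeded 4 h earlier at 1,000 per well. Luciferase activity after 44 h culture reported infection; substrate was incubated 15 min at room temperature before reading.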
Pf growth 96h: P. falciparum growth inhibition at 96 hour, primary screen for plastid delayed-death inhibitors | P. falciparum luciferase reporter growth, 96 h | Potency, µM (series often up to 28.7 µM), inactives show at the highest dose activity change, negative = inhibition, most hits filed as inhibitors | AID 504834 | actives 6.9% (n = 320,000)
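Two parasite generations (96 h, 37 C, 5% CO2) of compound exposure in infected erythrocytes (0.05% parasitemia, 2% hematocrit). Luciferase-reporter P. falciparum; decreased luminescence indicates inhibited growth, aimed at apicoplast-acting delayed death.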
AMA1-RON2 inh: inhibitors of Plasmodium falciparum AMA1-RON2 interaction; Potency, µM (top dose mostly 58.2 µM), for inactives: at the highest dose activity change, negative = inhibition, most hits filed as inhibitors; AlphaScreen AMA1-biotinylated RON2 peptide binding; AID 720542; actives 0.2% (n = 360,000);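 further: 0% = vehicle wells and -100% = peptide control; nearly all actives have a fitted effect of over 45% in size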
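AMA1 (3D7) with his tag at 25 nM final met compounds first, then biotinylated RON2 peptide at 25 nM; detection used donor plus acceptor beads, 10 µg/mL apiece, read by AlphaScreen after 30 min at room temperature.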
Pf growth 48h: inhibits P. falciparum growth in the first generation, 48 h; P. falciparum luciferase growth in erythrocytes, 48 h; Potency, µM (series often up to 28.7 µM), for inactives: at the top dose activity change, negative = inhibition, actives largely listed as inhibitors; actives 5.9% (n = 310,000)
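Growth was read as firefly luciferase luminescence after a 48 h, 37 C, 5% CO2 exposure of compounds to reporter-bearing P. falciparum cultures (0.1% parasitemia, 2% hematocrit final) in Albumax-supplemented RPMI 1640.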
Starred values were filed as active, the others as inactive; i = inactive; u = inconclusive; x = no result shown; [ ] = another dose, or the depositor's remark. Shown are actives, neighbours in structure and some others; about 11% of the full set was active somewhere. The call rests on the fitted dose curve; in most records, active means well fitted curve in the direction sought with a large enough effect; inconclusive means small, poorly fitted or top-dose-only effect, or another doubt; inactive means no such curve, though single readings can be large; an effect the other way counts as inactive or inconclusive. Unless noted, on the % scale 0 is the no-effect control and ±100 the full control effect; potency means the concentration at half of the fitted maximal effect.

SMILES | HCV inh | Pf growth 96h | AMA1-RON2 inh | Pf growth 48h
Nc1nonc1-n1nnc(C(=O)N/N=C/c2cccnc2)c1-c1ccccc1 | 4% | 12µM* | -8% | u
S=C(NN=Cc1ccccn1)N(Cc1ccccn1)Cc1ccccn1 | 1.3µM* | x | -21% | x
COc1ccc(Nc2nccc(-c3ccc(C#N)cc3)n2)cc1 | -22% | 5.9µM* | -1% | -19%
O=C(Cc1ccccc1)NCC(=O)Nc1ccccc1Br | 16% | 33% | -2% | 14%
COc1ccc(Cn2cc(CN3CC(N(C)C)CS3(=O)=O)nn2)cc1 (stereo unspecified) | x | x | 1% | x
CCCCNc1c(-c2cccc(SC(C)CC)c2)nc2ccc(Cl)cn12 (stereo unspecified) | 2% | x | 30% | x
COc1cc(C(=O)NNC(=S)NC(=O)c2ccccc2C)cc(OC)c1OC | u | -1% | 23% | -4%
O=C(Nc1cccc(S(=O)(=O)N2CCCCCC2)c1)C1CCC1 | -19% | 13µM* | -8% | u
COc1ccc(-n2c(Cn3c(=O)sc4ccccc43)nnc2SC)cc1 | 8% | 1.9µM* | -11% | 3%
COc1cc(OC)c(CN2CCCCCCC2)cc1Br | 6% | 13µM* | -7% | x
Cc1ccc(C(=O)N/N=C\c2ccc(-c3ccc(Cl)cc3)o2)cn1 | 11µM* | 4% | 10% | 7%
Cc1ccc(N2CC(C(=O)N3CCC(c4nc5ccccc5[nH]4)CC3)CC2=O)cc1C (stereo unspecified) | -5% | 10µM* | -7% | u
CC(C)C[C@H](NC(=O)OC(C)(C)C)c1nnc(SCc2cccc(F)c2)o1 | -14% | 10µM* | 54% | u
CCn1c2ccccc2c2cc(NC(=O)N3CCCCC3)ccc21 | x | x | -6% | x
Cc1cc(OC(C)C(=O)NCC2CCC(C(=O)O)CC2)c2c(C)c(Cc3ccccc3)c(=O)oc2c1 (stereo unspecified) | u | 10µM* | -1% | u
COCCCNc1nc2c([nH]1)c(=O)[nH]c(=O)n2C | 16% | 0% | 14% | 11%
COC(=O)C1(Cc2ccccc2)NC(c2ccc(F)cc2)C2C(=O)N(C)C(=O)C21 (stereo unspecified) | 26% | 34% | -4% | -37%
CCn1cnc2c1c(=O)n(CC(=O)OC)c(=O)n2Cc1ccccc1 | -1% | u | -7% | u
CCOc1ccccc1CN1C(=O)c2ccccc2C1C(=O)NC(C)CC (stereo unspecified) | -6% | 8.3µM* | 2% | -30%
Cc1ccc(-n2nc(C)c3c2C(Br)C(C)(C)CC3=O)nc1 (stereo unspecified) | 12% | x | 30% | x
Cc1ccc(C(=O)NCCc2ccc(F)cc2)s1 | -13% | u | -28% | i
CCOC(=O)c1c(-c2ccc(OC)cc2)csc1NC(=O)CSc1ncnc2sccc12 | u | 5.2µM* | -1% | u
Cc1onc(-c2ccccc2Cl)c1C(=O)OCC(=O)N1CCN(c2ccccc2)CC1 | u | u | 6% | u
CC(C)=CCC1C(=O)N(c2ccccc2)N(c2ccccc2)C1=O | x | 7.6µM* | x | u
Cc1cc(=O)[nH]c(N/N=C/c2c(C)nn(-c3ccccc3)c2C)n1 | 6% | -25% | 32% | 12µM*
SMILES | HCV inh | Pf growth 96h | AMA1-RON2 inh | Pf growth 48h
Fc1ccc(/C=C2\CCCC3=C2Nc2ncnn2C3c2ccc(F)cc2)cc1 (stereo unspecified) | u | u | 28% | 13µM*
COc1ccc(NC(=O)CN(C)C(=O)/C=C/c2ccc(S(=O)(=O)N3CCCCCC3)cc2)cc1 | u | -8% | -8% | 12µM*
CCOC(=O)C1(C)CCN1C(=O)c1ccco1 (stereo unspecified) | x | x | 9% | x
O=C(Cn1c(=O)sc2ccccc21)Nc1ccc(O)cc1 | -6% | -42%[5.75 µM] | -4% | -5%
CCOc1ccccc1NC(=O)Nc1cccc(NC(C)=O)c1 | u | u | 9% | -11%
OC[C@@H](O)C1OC2NC(=S)OC2C1O (stereo partly specified) | 0% | 40% | 20% | 16%
